# Most compounds without a hit are left out; they make up all but 1.7% or so of the library.
# ATG4B inhibitor: inhibitors of human ATG4B cysteine protease. ATG4B cleavage of LC3-PLA2, NBD-HPC fluorescence, 1 h. inhibition, % at 8.33 µM. 340,000 compounds, 0.51% hits
# Target sequence (Q9Y4P1 whole entry, looked up): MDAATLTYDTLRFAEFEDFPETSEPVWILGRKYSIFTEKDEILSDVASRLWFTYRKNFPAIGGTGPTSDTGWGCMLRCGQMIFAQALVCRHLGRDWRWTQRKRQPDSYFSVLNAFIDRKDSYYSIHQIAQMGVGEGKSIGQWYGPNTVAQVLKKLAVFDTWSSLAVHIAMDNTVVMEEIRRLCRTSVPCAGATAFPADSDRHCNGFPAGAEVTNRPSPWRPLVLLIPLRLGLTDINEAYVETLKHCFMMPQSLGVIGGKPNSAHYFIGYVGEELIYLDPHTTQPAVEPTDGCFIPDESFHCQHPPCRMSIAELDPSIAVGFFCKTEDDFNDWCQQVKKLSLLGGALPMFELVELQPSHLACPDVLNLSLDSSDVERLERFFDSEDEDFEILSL
# SUMO1-SIM PPI: SUMO1-SIM interaction modulation; 360,000 compounds, 0.33% hits; inhibition, % at 20 µM; SUMO1 binding to a labelled peptide, TR-FRET, 1 h; in the data active means inhibition above about 37%
# Target sequence (P63165 whole entry, looked up): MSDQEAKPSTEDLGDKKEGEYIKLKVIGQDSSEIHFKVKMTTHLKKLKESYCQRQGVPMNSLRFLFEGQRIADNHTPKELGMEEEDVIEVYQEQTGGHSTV
# Rin1-Abl PPI inh: human Rin1-Abl interaction inhibition | P00519+Q13671 | TR-FRET Rin1/Abl binding, biochemical | inhibition, % at 7.35 µM | 360,000 compounds, 0.4% hits; in the data active means inhibition above about 5%, passing the limit was not always enough
# Neddylation inh: blocks human cullin neddylation | TR-FRET cullin neddylation, biochemical | inhibition, % at 25 µM | P61081+Q13564 | 360,000 compounds, 0.58% hits | AID 651699; in the data active means inhibition above about 36%
# Neddyl conf: cullin neddylation inhibition, confirmation | shares compounds with Neddylation inh | TR-FRET cullin neddylation biochemical assay | calls only at 25 µM | 1,800 compounds, 13% hits;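 further: neddylation substrate is the cullin 1 ring ligase complex with SKP2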
# Numbers without * were called inactive; i = inactive; / = not tested or not shown; + = active, no number. Unless noted, no stated cut-off is given here; in the data, active means inhibition above about 40%; inactive means the rest.
SMILES,ATG4B inhibitor,SUMO1-SIM PPI,Rin1-Abl PPI inh,Neddylation inh,Neddyl conf
Cc1ccc(C(=O)OCC(=O)Nc2cc(Cl)ccc2C#N)o1,/,2,-3,-1,/
COc1ccc(C(=O)N/N=C/c2sc(N3CCOCC3)nc2-c2ccccc2)cc1OC,-8,-3,-6,45*,i
CN(C)CCNC(=O)c1cccc(-c2cnc3c(NC=O)cc(-c4ccccc4F)cn23)c1,/,9,-3,13,/
Cc1ccccc1/C=N/n1c(-c2cc(-c3ccccc3)n[nH]2)n[nH]c1=S,-8,11,0,7,/
CCCNC(=O)c1cc(C2CCCCN2C(=O)c2ccc(C(C)C)cc2)on1 (centres undefined),/,-1,-1,-10,/
COc1ccc(C2=Nc3ccccc3NC(=O)C2N(Cc2ccccc2)C(=O)C2=NNC(=O)CC2)cc1 (centres undefined),/,-6,4,6,/
CCOC(=O)C1CC(=NO)c2ccc(OC)c(OC)c2C1 (centres undefined),/,-2,-4,40*,i
Cc1ccc(Cn2ccsc2=NC(=O)COC(=O)c2ccc(O)cc2O)cc1,-9,4,3,5,/
Fc1ccc(-c2nc3ccc(Br)cn3c2Cc2ccccc2C(F)(F)F)cc1,/,3,-2,-147,/
[O-][n+]1c2ccccc2cc2ccccc21,-1,-24,-3,45*,/
CCCCN(CCCNC(=S)NCCCc1cnc[nH]1)c1ccc(Br)cn1,/,-6,3,6,/
O=C(O)CCN1Cc2ccccc2C1=O,8,3,4,0,/
CCc1ccc(N2CC(C(=O)OCC(=O)N(CC)c3c(N)n(Cc4ccccc4)c(=O)[nH]c3=O)CC2=O)cc1 (centres undefined),-8,6,3,-6,/
Cc1ccc(-c2ccc(C(=O)Nc3ccccc3)o2)c2ccccc12,-6,-2,0,40*,i
COC(=O)Cc1c(C)c2c(OCc3nn[nH]n3)cc(C)cc2oc1=O,6,-1,-2,/,/
CCOc1ccc(NC(=O)COC(=O)c2ccc3ncsc3c2)cc1OCC,-6,28,4,65*,i
Nc1cccc(-c2ccc(CO)o2)c1,1,-2,-3,42*,i
N#Cc1cc(O)c(-n2nnc3ccccc32)cc1C#N,3,0,1,39*,i
O=C(C=Cc1ccc2c(c1)OCO2)OCC=Cc1ccc2c(c1)OCO2,1,5,-4,20,/
COC(=O)c1cc(=O)nc2sc(-c3ccc(F)cc3)nn12,11,-3,1,19,/
CC(=O)NCC1CCCN(Cc2cn(-c3ccccc3)nc2-c2ccc3c(c2)OCO3)C1 (centres undefined),-2,0,1,40*,i
COCCNC(=O)C1(C)CCCN(Cc2cccc(OC(=O)c3ccccc3)c2)C1 (centres undefined),/,-5,0,-6,/
CCc1nnc(NC(=O)CSc2nnc(COc3ccccc3)n2-c2ccc(C)cc2)s1,-15,-2,-3,-16,/
O[C@H]1CN(Cc2cccs2)[C@@H](c2ccccc2)C[C@@H]1n1cc(-c2ccc(F)cc2)nn1,/,0,1,5,/
CC(C)Cc1csc(NC(=O)c2ccc(Cl)cc2)c1C(=O)O,20,1,1,45*,i
SMILES,ATG4B inhibitor,SUMO1-SIM PPI,Rin1-Abl PPI inh,Neddylation inh,Neddyl conf
COc1ccc2oc(=O)c(-c3nc4ccccc4o3)cc2c1,-20,-20,1,49*,+
Cc1ccc(-n2nc(C)c3c(C)cc(=O)[nH]c32)cc1,-10,1,0,44*,i
CCC1C(=O)n2nc(-c3ccccc3)cc2N=C1C (centres undefined),6,9,2,49*,i
COc1ccc2nc(NC(=S)NC(=O)c3ccco3)sc2c1,-13,2,-2,-2,/
CN(/N=C/c1cccnc1)c1cnc2ccccc2n1,-8,-18,-8,45*,i
COc1ccc(-n2ncc3c(NCCCN4CCOCC4)ncnc32)cc1,3,0,0,42*,i
O=Nc1c(O)ccc2cc(S(=O)(=O)O)ccc12,-3,-5,9,/,/
COc1cc(F)ccc1-c1csc(C(NC(C)=O)c2ccc(F)c(F)c2)n1 (centres undefined),/,-1,-1,-60,/
COc1cc(NC(=O)c2cc(-c3ccco3)on2)c(OC)cc1Cl,3,-2,2,41*,i
CCCc1cc2c(=O)c(-c3ccccn3)c(C)oc2cc1O,2,1,-1,45*,i
c1ccc2c(c1)c1c(c3ccccc32)CN2CCCC2C1 (centres undefined),8,-17,-4,43*,i
Cc1cc(=O)oc2c(C)c(OCC(=O)N3CC[C@@]4(O)CCCC[C@H]4C3)ccc12,-18,-2,-1,44*,i
COCC1CCN(C(=O)c2cc(COc3cccc4cnccc34)on2)CC1,-8,-16,-4,55*,/
COc1cccc(-c2cccc3c2NC(=O)C3(C)Cc2ccccc2F)c1 (centres undefined),/,1,1,-2,/
COCCNC(=O)C1CCCN(C(=O)c2cc(-c3cccs3)oc2C)CC1 (centres undefined),/,-6,2,1,/
CCN(CC)c1nc(N)c2c(N)nc(OC)cc2c1C#N,2,52*,-4,-17,/
COc1ccc2oc(=O)c(-c3nnc(NCc4ccco4)s3)cc2c1,3,-24,-5,45*,i
COc1cccc(N(C(=O)c2snc(C(N)=O)c2N)C(C(=O)NCc2ccccc2)c2ccc(O)cc2)c1 (centres undefined),-8,-15,1,52*,+
OCc1nc2ccccc2n1CCCc1ccccc1,/,1,-7,-5,/
COc1ccc(Nc2nnc(-c3ccc(C)cc3)c3ccccc23)cc1C(=O)N1CCCCC1,7,-9,0,44*,i
CC1=C(SCc2ccccc2)C(=O)c2ccccc2C1=O,-9,21,0,-14,/
CN(C)c1ccc2c(=O)c3ccccc3oc2n1,/,0,1,40*,i
COc1ccc2cc(C3(C)NC(=O)N(CC(=O)N4CCCCC4)C3=O)ccc2c1 (centres undefined),-4,0,3,8,/
COC(=O)[C@]12CCCCC=C1N(CCC1=CCCCC1)C(=O)[C@H](CC(=O)NCc1cccc(C(F)(F)F)c1)C2,/,6,/,-3,/
CCOC(=O)C1CCN(C(=O)COc2ccc3c(C)cc(=O)oc3c2)CC1,-9,2,2,42*,i
Cc1cc(F)ccc1C(O)c1ncc(-c2ccccc2F)[nH]1 (centres undefined),/,-3,-2,6,/
O=S1(=O)CC(N2CCC(Cc3ccccc3)CC2)CN1C1CCCC1 (centres undefined),/,7,-4,-2,/
